According to the supplement of paper PMC6555819:

How the values were obtained:
Assay in all cases: PBM binding z-score (relative to random genomic background probes); higher = stronger binding; sequences stand for … in GC…GCGATTGACAGCGTAGAATGAAGG
[1] = tested on: FXR:RXRa (NR concentration 270 nM, RXRa partner concentration 90 nM)
Outline: (§1)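 Custom Agilent 4×180K protein-binding microarrays carried double-stranded probes. Their 34-nt variable regions held direct-repeat seeds, single-nucleotide variants, half-site ablations and random human genomic background sequences. Arrays were incubated 1 h with ligand-free nuclear receptor dimers in PBS pH 7.4, 2% milk, 0.02% Triton X-100, 1 mM DTT, 0.2 mg/mL BSA and 0.4 mg/ml salmon testes DNA. Antibodies against each partner (one per run) detected binding, and scanned fluorescence was regression-normalized. Binding z-scores use random background probes as reference.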

[2] = tested on: LXRa:RXRa (NR concentration 270 nM, RXRa partner concentration 90 nM)
Outline: as §1

[3] = tested on: LXRa homodimer (NR concentration 270 nM)
Outline: as §1

[4] = tested on: LXRb:RXRa (NR concentration 270 nM, RXRa partner concentration 90 nM)
Outline: as §1

[5] = tested on: LXRb homodimer (NR concentration 270 nM)
Outline: as §1

[6] = tested on: PPARa:RXRa (NR concentration 270 nM, RXRa partner concentration 90 nM)
Outline: as §1

[7] = tested on: PPARg:RXRa (NR concentration 180 nM, RXRa partner concentration 90 nM)
Outline: as §1

[8] = tested on: PPARg:RXRa 270nM:90nM, anti-RXR (NR concentration 270 nM, RXRa partner concentration 90 nM)
Outline: as §1

[9] = tested on: PPARg:RXRa 30nM:10nM, anti-RXR (NR concentration 30 nM, RXRa partner concentration 10 nM)
Outline: as §1

[10] = tested on: PPARg:RXRa 90nM:30nM, anti-RXR (NR concentration 90 nM, RXRa partner concentration 30 nM)
Outline: as §1

[11] = tested on: PPARg:RXRa DBDmut IVT, anti-RXR (DBD mutation: RXRa K156A/R161A, NR concentration 270 nM, RXRa partner concentration 90 nM)
Outline: as §1

[12] = tested on: PPARg:RXRa IVT, anti-PPARg (NR concentration 270 nM, RXRa partner concentration 90 nM)
Outline: as §1

[13] = tested on: PPARg DBDmut:RXRa IVT, anti-PPARg (DBD mutation: PPARg1 K132A/R137A, NR concentration 270 nM, RXRa partner concentration 90 nM)
Outline: as §1

[14] = tested on: PPARg DBDmut IVT, anti-PPARg (DBD mutation: PPARg1 K132A/R137A, NR concentration 270 nM)
Outline: as §1

[15] = tested on: PPARg homodimer (NR concentration 180 nM)
Outline: as §1

[16] = tested on: PXR:RXRa (NR concentration 270 nM, RXRa partner concentration 90 nM)
Outline: as §1

[17] = tested on: PXR homodimer (NR concentration 270 nM)
Outline: as §1

[18] = tested on: RARa:RXR (NR concentration 270 nM, RXRa partner concentration 90 nM)
Outline: as §1

[19] = tested on: RARa homodimer (NR concentration 270 nM)
Outline: as §1

[20] = tested on: RARb:RXRa (NR concentration 270 nM, RXRa partner concentration 90 nM)
Outline: as §1

Row | Sequence | PBM binding z-score [1] | PBM binding z-score [2] | PBM binding z-score [3] | PBM binding z-score [4] | PBM binding z-score [5] | PBM binding z-score [6] | PBM binding z-score [7] | PBM binding z-score [8] | PBM binding z-score [9] | PBM binding z-score [10] | PBM binding z-score [11] | PBM binding z-score [12] | PBM binding z-score [13] | PBM binding z-score [14] | PBM binding z-score [15] | PBM binding z-score [16] | PBM binding z-score [17] | PBM binding z-score [18] | PBM binding z-score [19] | PBM binding z-score [20]
1 | CAAACTAGTTCACCGGAAGGTCAAAGTCCGCATG | 4.43 | 4.89 | 4.71 | 4.6 | 1.66 | 4.24 | 1.87 | 2.85 | 0.587 | 1.95 | 2.4 | 2.7 | 0.634 | 0.566 | 3.3 | 5.22 | 3 | 5.72 | 1.73 | 4.36
2 | CGAAGTAGGTCATCCAGGACAGTGAATACATTGA | 4.86 | 3.19 | 1.2 | 2.64 | 0.447 | 5.16 | 8.31 | 7.05 | 4.99 | 6.9 | 8.36 | 8.63 | 3.1 | 2.28 | 2.17 | 2.56 | 1.49 | 3.08 | 0.771 | 3.82
3 | ACTCACGGGTCAACGAGGTTATAGCACGCGTATA | 6.65 | 4.67 | 0.969 | 4.03 | 0.564 | 5.34 | 4.39 | 4.55 | 1.72 | 3.08 | 1.79 | 2.88 | 0.756 | 1.16 | 4.09 | 5.33 | 4.27 | 5.51 | 1.43 | 4.27
4 | ACAGACAGGTGATGAAGGGAACTCAGGCTATCAT | -0.0225 | -0.0438 | -0.158 | -0.298 | -0.495 | -0.115 | 0.754 | 0.00384 | 0.0362 | -0.027 | 0.344 | 0.145 | 0.471 | -0.0521 | 0.0738 | -0.382 | 0.482 | -0.121 | 0.0733 | 0.0899
5 | GCTGGCAGGCCATTTGGGTCACTCAATGACGGGC | 0.108 | 0.0335 | -0.419 | -0.156 | -0.843 | 1.3 | 0.526 | 0.786 | -0.361 | 0.136 | 0.621 | 1.63 | -1.06 | -1.22 | -0.317 | 0.654 | 0.117 | 0.679 | -0.882 | 1.63
6 | CGAACTAGGTGAGAACAGGACAGTGAAGGATGAT | -0.071 | -0.292 | -0.107 | -0.534 | -0.796 | 1.57 | 2.76 | 2.11 | 0.836 | 1.12 | 6.37 | 5.97 | 0.979 | 0.431 | 0.246 | 0.0752 | 0.241 | 0.486 | 0.275 | 0.285
7 | ACTATTAGTTGACTTAGGGCAAGCGATACGACGC | 0.286 | 0.302 | 0.111 | 0.0469 | 0.509 | 0.124 | 0.824 | 0.206 | 0.267 | 0.144 | 0.209 | 0.768 | 0.636 | 1.04 | 0.596 | 0.255 | 0.294 | 0.775 | 0.794 | 0.892
8 | GCCTGTAGATCAAGGTTAAGAAAGACTAAGCTAA | 0.000969 | 0.697 | -0.269 | 0.679 | -0.964 | 1.28 | 0.434 | 1.19 | 0.0672 | 0.861 | 0.625 | 0.319 | -0.514 | -0.208 | -0.292 | 0.333 | -0.503 | 0.885 | -1.02 | 0.799
